Measured values published in PubChem BioAssay.
Records with an inconclusive call do not appear. Calls of active or inactive are those of the source.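 The calls were made as follows, unless noted: active = RAM network inhibition above 8.4% in each of two replicates, 3 SD over the compound average; inconclusive = above 8.4% inhibition in only one replicate; inactive = 8.4% inhibition or less in each replicate.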

Columns and labels:
[1] = Her2 expression decrease, cell viability multiplex – SKBR3 breast tumor cells, AlphaScreen, ATP viability, primary screen (AID 461;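 active = Her2 level under about 52% in both replicate screens, with viability over 70% of control, limit read from the data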;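 as to Her2 level: lower value means less Her2 protein in the cells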;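 as to viability: percent of carrier control wells set as 100% viability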); settings: SKBR3 Her2 protein level, 18-24 h, measured here: SKBR3 viability, ATP luminescence, at 10 µM
[2] = biological target: Receptor tyrosine-protein kinase erbB-2 (Homo sapiens) (UniProt P04626); test: as above; settings: 18-24 h, at 10 µM, stronger effect = lower value
[3] = reduced viability of SK-BR-3 breast cancer cells – cell-based, 24 h, human, pilot screen (AID 572;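 active = viability at or below 10% of carrier control in both of two separate runs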;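 also: compound exposure lasted between 18 and 24 h rather than exactly 24 h; 100% = carrier-treated control wells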); settings: SK-BR-3 viability, CellTiter-Glo luminescence, at 10 µM, stronger effect = lower value
[4] = HUVEC growth inhibition – cell-based, human, primary screen (AID 575;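 active = viability at or below 30% in both replicate assays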;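 also: 100% = median of untreated cell wells with 0.1% DMSO on each plate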); settings: HUVEC proliferation, CellTiter-Glo luminescence, 72 h; at 10 µM; stronger effect = lower value
[5] = H69AR cell proliferation blockers – human, duplicate replicates, primary screen (AID 580;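 active = viability at or under a set limit in both replicates, limit being median viability minus 3 SD, cut at about 48% in these data, passing the limit was not always enough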;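 also: 100% = mean luminescence of untreated wells and 0% = no signal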); settings: H69AR lung tumor cells viability, ATP luminescence, 72 h; at 10 µM; stronger effect = lower value
[6] = MRP1 drug-resistance reversers in H69AR cells – cell-based, doxorubicin co-treatment, pilot screen (AID 601;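 active = viability loss from added drug above about 55%, and viability with drug at most 40%, in both replicates, limit read from the data, passing the limit was not always enough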); settings: CellTiter-Glo, 72 h, at 10 µM; for differential viability (reversal): stronger effect = higher value
[7] = yeast transport mutant growth inhibition pilot in 384-well plates, post-Golgi transport modulator project (AID 636; in the data active = inhibition above about 31%); settings: absorbance 615 nm, about 18 h, stronger effect = higher value
[8] = growth suppression of yeast trafficking mutant, preliminary HTS, modulators of trafficking downstream of Golgi apparatus project, 1536-format plate, OD 615 nm (AID 637; in the data active = inhibition above about 30%); settings: yeast transport mutant growth, absorbance 615 nm, 18 h; stronger effect = higher value
[9] = S. cerevisiae growth inhibition in permissive medium (OD615), pilot counter-assay for S. cerevisiae lifespan shortening project, permissive growth control (AID 705;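 active = growth inhibition above 25% in both replicates, a cutoff set 3 SD above the mean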); settings: OD615, 24 h, at 10 µM, stronger effect = higher value
[10] = S. cerevisiae growth inhibition in restrictive medium, OD615, pilot screen, restrictive growth control, yeast lifespan reduction project (AID 706;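 active = growth inhibition above a set limit, 3 SD over mean compound inhibition, in both replicates, cut at about 43% in these data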;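 also: modified DeaD lifespan yeast strain shifted to restrictive glucose medium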); settings: OD615, 48 h, at 10 µM, stronger effect = higher value
[11] = doxorubicin toxicity protection in MRP-1 cells – H69AR cells, CellTiter-Glo, duplicate, MRP-1 activator project, pilot screen (AID 807;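 active = viability increase at or above a cutoff of the median across tested compounds plus 3 SD, cut at about 8.5% in these data, passing the limit was not always enough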;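 also: compound pretreatment 18-22 h then 72 h combined with doxorubicin; 0% = doxorubicin alone and 100% = vehicle without doxorubicin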); settings: H69AR viability with doxorubicin, CellTiter-Glo luminescence; at 10 µM; stronger effect = higher value
[12] = viability of HCT116 without oncogenic beta-catenin – human colon tumor cells, pilot screen (AID 823;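 active = cell viability at or below a set limit in both duplicate runs, the limit being the all-compound median minus 4 SD, cut at about 23% in these data, passing the limit was not always enough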;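 also: 0% = wells killed by 20 µM Hyamine and 100% = untreated DMSO cell wells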); settings: HCT116 beta-catenin knockout viability, CellTiter-Glo, 60 h; at 10 µM; stronger effect = lower value
[13] = viability of PTEN-null HCT116 cells – cell-based, HCT116 clonal line, CellTiter-Glo, pilot screen (AID 824;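 active = viability at or below 27.92% in each of two runs, the all-compound median minus 4 SD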;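 also: 0% = 20 µM Hyamine control and 100% = vehicle cell control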); settings: HCT116 PTEN-deleted viability, 60 h, at 10 µM, stronger effect = lower value
[14] = RAM pathway blockade in budding yeast – dse1pr::URA3 reporter, 5-FOA selection, pilot screen (AID 869;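 active = inhibition over a set limit, the all-compound mean plus 3 SD, in both replicate runs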;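 also: 0% = DMSO wells with no growth and 100% = 10 µM 1-NA-PP1 with full growth; RAM network block rescues cells from 5-FOA so hits raise OD615 growth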); settings: S. cerevisiae dse1pr::URA3 5-FOA growth, OD615, 2 d; at 10 µM; stronger effect = higher value; strain carries analog-sensitive mutant Cbk1 kinase
[15] = RAM signaling pathway blockade in yeast – S. cerevisiae, Pdr1DBD-CYC8 efflux-inhibited sensitized strain, primary screen (AID 1298);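 also: 0% = DMSO untreated cells without growth and 100% = 10 µM 1-NA-PP1 full growth; higher means more yeast growth rescued from 5-FOA killing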; settings: S. cerevisiae cbk1-as DSE1-URA3 strain, 5-FOA growth OD615, 2 d; at 50 µM; stronger effect = higher value
[16] = H69AR cells + 2 uM doxorubicin, measured here: viability with 2 uM doxorubicin, stronger effect = lower value
[17] = H69AR cells, compound alone cytotoxicity

Chain of Receptor tyrosine-protein kinase erbB-2 (Homo sapiens) (P04626 whole entry, looked up): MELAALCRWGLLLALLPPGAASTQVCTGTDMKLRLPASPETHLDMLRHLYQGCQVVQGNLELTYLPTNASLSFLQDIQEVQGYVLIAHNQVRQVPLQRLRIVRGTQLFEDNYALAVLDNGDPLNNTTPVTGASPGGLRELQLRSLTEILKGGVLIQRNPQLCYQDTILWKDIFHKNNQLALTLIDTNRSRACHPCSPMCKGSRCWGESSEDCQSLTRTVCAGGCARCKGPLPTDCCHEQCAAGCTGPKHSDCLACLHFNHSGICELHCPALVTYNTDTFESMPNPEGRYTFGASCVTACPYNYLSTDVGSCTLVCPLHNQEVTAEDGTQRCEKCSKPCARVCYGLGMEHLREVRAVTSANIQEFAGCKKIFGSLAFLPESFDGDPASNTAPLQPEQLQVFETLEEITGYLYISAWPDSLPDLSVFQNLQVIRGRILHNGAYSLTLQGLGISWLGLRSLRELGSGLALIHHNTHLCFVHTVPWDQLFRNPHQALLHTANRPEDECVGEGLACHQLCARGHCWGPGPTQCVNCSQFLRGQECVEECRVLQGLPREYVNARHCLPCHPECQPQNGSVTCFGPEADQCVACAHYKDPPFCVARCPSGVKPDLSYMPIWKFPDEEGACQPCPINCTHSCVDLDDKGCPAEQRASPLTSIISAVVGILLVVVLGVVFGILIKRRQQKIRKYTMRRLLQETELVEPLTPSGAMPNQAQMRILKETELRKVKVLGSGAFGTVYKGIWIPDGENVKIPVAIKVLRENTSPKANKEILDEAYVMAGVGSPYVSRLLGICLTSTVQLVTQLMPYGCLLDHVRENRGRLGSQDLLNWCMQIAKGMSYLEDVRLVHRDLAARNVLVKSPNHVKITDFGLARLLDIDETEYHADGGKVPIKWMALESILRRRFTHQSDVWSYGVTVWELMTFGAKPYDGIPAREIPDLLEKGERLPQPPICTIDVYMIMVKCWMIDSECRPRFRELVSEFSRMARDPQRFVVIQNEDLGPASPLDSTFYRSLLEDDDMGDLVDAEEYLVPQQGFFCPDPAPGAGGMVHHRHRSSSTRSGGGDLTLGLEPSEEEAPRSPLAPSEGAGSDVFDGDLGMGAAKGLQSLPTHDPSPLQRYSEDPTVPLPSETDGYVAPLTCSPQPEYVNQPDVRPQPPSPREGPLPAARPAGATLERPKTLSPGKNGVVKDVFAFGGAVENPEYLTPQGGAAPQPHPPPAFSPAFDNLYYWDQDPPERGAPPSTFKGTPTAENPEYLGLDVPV

Cc1nnc(SCC(=O)NCc2ccccc2)s1
101%: viability [6, 17]
97.5%: viability [1]
99.3%: viability [6, 16]
inactive: Her2 level [2] 110% | viability [3] 97.5% | viability [4] 81.2% | viability [5] 101% | differential viability (reversal) ([6]; H69AR cells + 2 uM doxorubicin) 1.61% | inhibition [7] -1.43% | inhibition [8] -2% | growth inhibition [9] -11.3% | growth inhibition [10] -11.3% | viability increase [11] -1.46% | viability [12] 101% | viability [13] 102% | inhibition [14] 0.99% | RAM network inhibition [15] 4.69%

COc1ccc(N(CC(=O)Nc2cc(C)ccc2C)S(=O)(=O)c2c(C)nn(C)c2C)cc1
93.6%: viability [6, 16]
92%: viability [1]
inactive: Her2 level [2] 114% | viability [3] 92% | viability [4] 73.8% | viability [5] 93.2% | differential viability (reversal) ([6]; H69AR cells + 2 uM doxorubicin) -0.425% | inhibition [7] -0.38% | inhibition [8] -3% | growth inhibition [9] -7.38% | growth inhibition [10] -20.5% | viability increase [11] -2.75% | viability [12] 83.8% | viability [13] 80.3% | inhibition [14] 0.14% | RAM network inhibition [15] 7.15%
93.2%: viability [6, 17]

O=C(NC(=O)c1cccc(F)c1)OC[C@@H]1CCCN2CCCC[C@H]12
inactive: Her2 level [2] 111% | viability [3] 102% | viability [4] 110% | viability [5] 96.5% | differential viability (reversal) ([6]; H69AR cells + 2 uM doxorubicin) 0.59% | inhibition [7] -6% | inhibition [8] 1.48% | growth inhibition [9] 1.28% | growth inhibition [10] -9.63% | viability increase [11] -0.15% | viability [12] 99.4% | viability [13] 96.3% | inhibition [14] 0.89% | RAM network inhibition [15] 9.99%
95.9%: viability [6, 16]
102%: viability [1]
96.5%: viability [6, 17]

Oc1ccc2ccccc2c1CN1CCN(c2ccccc2F)CC1
110%: viability [1]
inactive: Her2 level [2] 90% | viability [3] 110% | viability [4] 90.1% | viability [5] 76.6% | differential viability (reversal) ([6]; H69AR cells + 2 uM doxorubicin) 3.1% | inhibition [7] -3.47% | inhibition [8] -0.33% | growth inhibition [9] -13.8% | growth inhibition [10] -10.6% | viability increase [11] -5.72% | viability [12] 95.4% | viability [13] 93.9% | inhibition [14] 0.72% | RAM network inhibition [15] 0.16%
73.5%: viability [6, 16]
76.6%: viability [6, 17]

Cc1c(NC(=O)c2noc3c2CCc2ccccc2-3)c(=O)n(-c2ccccc2)n1C
95.5%: viability [1]
99.7%: viability [6, 17]
inactive: Her2 level [2] 97.5% | viability [3] 95.5% | viability [4] 102% | viability [5] 99.7% | differential viability (reversal) ([6]; H69AR cells + 2 uM doxorubicin) -5.54% | inhibition [7] -5.73% | inhibition [8] -7.21% | growth inhibition [9] -3.5% | growth inhibition [10] 6.45% | viability increase [11] -0.3% | viability [12] 101% | viability [13] 102% | inhibition [14] 1.05% | RAM network inhibition [15] 4.92%
105%: viability [6, 16]

CCCC(=O)Nc1nc2ccc(S(N)(=O)=O)cc2s1
88%: viability [1]
inactive: Her2 level [2] 98% | viability [3] 88% | viability [4] 90% | viability [5] 106% | differential viability (reversal) ([6]; H69AR cells + 2 uM doxorubicin) 34.3% | inhibition [7] -3.33% | inhibition [8] 6.33% | growth inhibition [9] -4% | growth inhibition [10] -0.595% | viability increase [11] -1.78% | viability [12] 99.4% | viability [13] 90.5% | inhibition [14] 0.465% | RAM network inhibition [15] -0.2%
71.4%: viability [6, 16]
106%: viability [6, 17]

Cc1noc(/C=C/N(C)C)c1S(=O)(=O)N1CCCC(C(=O)NCCC2=CCCCC2)C1 (centres undefined)
inactive: Her2 level [2] 79% | viability [3] 94.5% | viability [4] 79.7% | viability [5] 104% | differential viability (reversal) ([6]; H69AR cells + 2 uM doxorubicin) 15.8% | inhibition [7] -1.87% | inhibition [8] -1.31% | growth inhibition [9] -0.38% | growth inhibition [10] -11.2% | viability increase [11] 2.75% | viability [12] 92.1% | viability [13] 72.8% | inhibition [14] 1.23% | RAM network inhibition [15] 6.39%
88.7%: viability [6, 16]
104%: viability [6, 17]
94.5%: viability [1]
